Measured values published in PubChem BioAssay AID2550 (Johns Hopkins Ion Channel Center, 2010).
Hit rate of the full screen: of about 310,000 compounds, about 380 (0.12%) were called active.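 Rule for the calls: active = B-score of the integrated fluorescence ratio above library mean plus 3 SD, and starting fluorescence ratio within library mean plus 5 SD; inactive = the rest.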 Only a selection was taken, and actives are over-represented in it overall.

Molecular target: Short transient receptor potential channel 6 (Mus musculus) (UniProt Q61143)
Assay: small molecules opening TRPC6 cation channel – cell-based, HEK293, membrane potential dye, primary screen (AID 2550);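 note: higher score means more depolarization so channel activation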
Details: HEK293-TRPC6 membrane potential dye fluorescence, at 10 µM

Chain of Short transient receptor potential channel 6 (Mus musculus) (Q61143 whole entry, looked up): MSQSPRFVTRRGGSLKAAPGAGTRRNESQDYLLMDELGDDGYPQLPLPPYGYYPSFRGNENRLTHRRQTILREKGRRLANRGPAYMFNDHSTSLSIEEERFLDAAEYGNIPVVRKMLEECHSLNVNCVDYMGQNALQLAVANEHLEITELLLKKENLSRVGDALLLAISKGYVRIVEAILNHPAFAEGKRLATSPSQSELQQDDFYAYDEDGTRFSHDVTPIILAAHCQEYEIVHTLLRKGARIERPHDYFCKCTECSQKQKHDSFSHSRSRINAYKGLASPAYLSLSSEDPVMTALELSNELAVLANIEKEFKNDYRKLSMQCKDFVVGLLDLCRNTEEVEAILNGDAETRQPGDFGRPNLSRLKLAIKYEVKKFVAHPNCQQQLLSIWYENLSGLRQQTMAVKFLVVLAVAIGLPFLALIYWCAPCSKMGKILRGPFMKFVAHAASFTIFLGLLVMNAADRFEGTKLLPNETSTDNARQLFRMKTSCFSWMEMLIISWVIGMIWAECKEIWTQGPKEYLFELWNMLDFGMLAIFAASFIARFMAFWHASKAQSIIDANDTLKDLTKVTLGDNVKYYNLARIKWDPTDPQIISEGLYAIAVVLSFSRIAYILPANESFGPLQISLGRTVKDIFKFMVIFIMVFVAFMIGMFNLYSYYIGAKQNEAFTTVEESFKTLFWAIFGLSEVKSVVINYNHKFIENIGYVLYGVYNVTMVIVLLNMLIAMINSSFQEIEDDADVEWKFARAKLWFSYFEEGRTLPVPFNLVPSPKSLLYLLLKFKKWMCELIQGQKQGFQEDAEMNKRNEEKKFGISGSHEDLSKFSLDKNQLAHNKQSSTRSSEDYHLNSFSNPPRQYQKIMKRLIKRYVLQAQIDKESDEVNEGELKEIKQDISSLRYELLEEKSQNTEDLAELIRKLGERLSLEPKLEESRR

B-score, inactive:
COc1nc(N(C)C)nc(N2CC(=O)N(CCNS(=O)(=O)c3ccc(C)cc3)C2=N)n1
C=CCc1cc(S(=O)(=O)c2ccc(O)c(CC=C)c2)ccc1O
CCOc1ccc(-c2c(C)n([O-])c3c([n+]2=O)CCCC3)cc1
CC(=O)Nc1ccc(CN2CCC(Oc3ccc(C(=O)N4CCCC4)cc3)CC2)cc1
O=C(NCCS(=O)(=O)NCc1ccc(Cl)cc1)c1ccccc1
Cc1ccc(CNC(=O)Cn2c(=O)c3sccc3n(Cc3cccc([N+](=O)[O-])c3)c2=O)cc1
CC(=O)c1ccc(NC(=O)C(C)NCc2ccc(Cl)cc2)cc1 (stereo unspecified)
CCc1ccc(/C=N/NC(=O)c2nnn(-c3nonc3N)c2CN2CCc3ccccc32)cc1
CCOC(=O)N1CCN(C(=O)CSc2nc(=O)n3cccc(C)c3n2)CC1
Cc1cccc(NC(=O)Nc2ccc3c(c2)OCO3)n1
COC(=O)CNc1nc(Cl)nc(N2CCC(C)CC2)n1
Nc1ccc(Cl)c(S(=O)(=O)Nc2ccccc2Cl)c1
COc1ccc(CN2CCC(c3nc4ccc(Cl)cc4[nH]3)CC2)cc1
O=c1c2ccccc2cnn1Cc1n[nH]c(=S)n1-c1ccccc1F
COc1ccccc1CN1CCNC(=O)C1CC(=O)N(C)CC1CCOCC1 (stereo unspecified)
O=C(Nc1ccc(N2CCCC2=O)cc1)c1cncc(Br)c1
Cc1ccc(CNC(=O)c2ccccc2CCc2ccccc2)cc1
O=c1[nH]oc(O)c1-c1ncc(C(F)(F)F)cc1Cl
CC(O)c1ccc(OCCN(C)c2ccccn2)cc1 (stereo unspecified)
COCCNC(=O)/C(C#N)=C/c1nc(N(C)C)n(-c2ccc(F)cc2)c1Cl
Cc1ccc(Cl)cc1N1CCN(C(=O)c2cccc3c(=O)c(C)c(-c4ccccc4)oc23)CC1
COc1cc(OC)c(C2=NOC(C(=O)Nc3c(C)n(C)n(-c4ccccc4)c3=O)C2)cc1Cl (stereo unspecified)
Cn1c(-c2ccc(C(=O)c3ccccc3)s2)nc2ccccc21
Cc1ccc(S(=O)(=O)c2nnn3c2nc(N2CCN(c4ccccn4)CC2)c2ccccc23)cc1
COc1ccccc1N1CCN(C(=O)c2ccc(NC3=NC4CS(=O)(=O)CC4S3)cc2)CC1 (stereo unspecified)
COc1cc2c(cc1OC)C(C(=O)NCc1ccco1)C1c3ccccc3CCN1C2=O (stereo unspecified)
CCn1cc(C(=O)NCCO)c(=O)c2cc(F)c(N3CCN(C)CC3)cc21
CCOC(=O)C1=C(O)/C(=C/c2cc(C)n(-c3ccccc3)c2C)N=C1C
COC(=O)[C@@H]1CC(O)CN1C(=O)C12CC3CC(CC(C3)C1)C2 (stereo partly specified)
CCc1ccc2oc(=O)cc(CN3CCCCC3C)c2c1 (stereo unspecified)
COc1ccc(NC(=S)N2CCC(NC(=O)c3cccc(F)c3)CC2)cc1
